According to PubChem BioAssay (NCI):
Compounds without any hit were thinned out: in the full panel of roughly 83,000, 20% have a hit.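 A percent growth of 40 corresponds to 60% growth inhibition; 0 means no net growth; -100 means all cells died. Active threshold: below 10.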 Values without a mark were called inactive. Calls of active or inactive are those of the source.

How the values were obtained:
Test in all cases: NCI-60 one-dose screen, 48 h (100 = growth as untreated, 0 = no growth, -100 = all killed)
Conditions in all cases: 10 µM unless noted
SK-MEL-2 melanoma = tested on: SK-MEL-2 melanoma
EKVX NSCLC = tested on: EKVX NSCLC
SN12C renal = tested on: SN12C renal
UO-31 renal = tested on: UO-31 renal
TK-10 renal = tested on: TK-10 renal
CAKI-1 renal = tested on: CAKI-1 renal
A498 renal = tested on: A498 renal
CCRF-CEM leukemia = tested on: CCRF-CEM leukemia
MOLT-4 leukemia = tested on: MOLT-4 leukemia
SR leukemia = tested on: SR leukemia
RPMI-8226 leukemia = tested on: RPMI-8226 leukemia
OVCAR-8 ovarian = tested on: OVCAR-8 ovarian
OVCAR-5 ovarian = tested on: OVCAR-5 ovarian
OVCAR-4 ovarian = tested on: OVCAR-4 ovarian
SK-OV-3 ovarian = tested on: SK-OV-3 ovarian
IGROV1 ovarian = tested on: IGROV1 ovarian
OVCAR-3 ovarian = tested on: OVCAR-3 ovarian
HS 578T breast = tested on: HS 578T breast
NCI/ADR-RES ovarian = tested on: NCI/ADR-RES ovarian
ACHN renal = tested on: ACHN renal

Compound | growth (SK-MEL-2 melanoma) | growth (EKVX NSCLC) | growth (SN12C renal) | growth (UO-31 renal) | growth (TK-10 renal) [%] | growth (CAKI-1 renal) | growth (A498 renal) | growth (CCRF-CEM leukemia) | growth (MOLT-4 leukemia) | growth (SR leukemia) | growth (RPMI-8226 leukemia) | growth (OVCAR-8 ovarian) | growth (OVCAR-5 ovarian) | growth (OVCAR-4 ovarian) | growth (SK-OV-3 ovarian) | growth (IGROV1 ovarian) | growth (OVCAR-3 ovarian) | growth (HS 578T breast) | growth (NCI/ADR-RES ovarian) | growth (ACHN renal)
Cc1ccc(NC(=O)c2ccc(CN3CCOCC3)c(C(F)(F)F)c2)cc1Oc1ccc(-c2[nH]nc3ncnc(N)c23)cc1 | 59.6% | 65.6% | 82.3% | 54.6% | 80 | 39.2% | 87.3% | 47.8% | 46.3% | 55.5% | 44.6% | 70.9% | 72% | 72.7% | 71.6% | 74.2% | 93.2% | 62.8% | 87.9% | –
O=C(CSc1nc2ccccc2c(=O)n1-c1ccc(Cl)cc1)N/N=C/c1ccc(N2CCCCC2)cc1 | 99.5% | 82.1% | 62.4% | 53% | 103 | – | 78.5% | 87% | 92% | 74.8% | 100% | 65.3% | 76.9% | – | 30.1% | 55.5% | 32.8% | 37.9% | 39.9% | 17.4%
O=C1CCC(N2C(=O)c3ccc(NS(=O)(=O)c4ccccc4OC(F)(F)F)cc3C2=O)C(=O)N1 (stereo not drawn) | 83.7% | 78.8% | 47.8% | 3.53% (active) | 63.4 | – | 28.5% | 13.2% | 2.34% (active) | 77.4% | 61% | 10.9% | 85.3% | 22.8% | 82.3% | 23.5% | 86.2% | 13.7% | 19.7% | 87.5%
Fc1ccc(-c2cc3nc(C(Cl)Cl)nc(-c4ccc(F)cc4)n3n2)cc1 | 108% | 7.26% (active) | 49.2% | 29.3% | 13.2 | – | -53.1% (active) | – | 12.4% | 3.96% (active) | 3.43% (active) | 11.8% | -14.3% (active) | -9.54% (active) | -29.2% (active) | 31.4% | -31.7% (active) | -1.86% (active) | 19.4% | -41.1% (active)
COc1ccccc1NC1=C(Cl)C(=O)c2nc(C)ccc2C1=O | 78.8% | 28.5% | -49.5% (active) | -65.7% (active) | 148 | – | 71.8% | -4.94% (active) | -39% (active) | – | -30.4% (active) | 9.87% (active) | 78.9% | -98.2% (active) | 88.3% | -83.5% (active) | -85.9% (active) | 72.1% | 7.08% (active) | -99.9% (active)
COc1ccc(OC)c(-c2nc(SCC(=O)c3ccc(Br)cc3)nc(Nc3ccc(S(N)(=O)=O)cc3)c2C#N)c1 | 30.4% | 63.7% | 49.1% | 59.2% | 96.3 | – | 26.4% | 35.4% | 28.5% | 13.9% | 51.2% | 62.8% | 73.3% | 57.3% | 79.9% | 54.7% | – | 13.4% | 74.4% | 55.9%
Nc1nc(N)c2c(n1)NC(c1ccc(C(F)(F)F)cc1)CC(c1ccc(Nc3nc(NCCO)nc(N4CCOCC4)n3)cc1)=N2 (stereo not drawn) | 80.6% | 85.5% | 78.2% | 80.4% | 97.5 | – | 72.6% | 35.1% | 23.8% | – | 28.9% | 60.2% | 97.6% | 79.5% | 99.7% | 72.6% | 61.2% | 58.5% | 97.5% | 88.3%
COc1ccc(/C=N/NC(=O)c2cn(C3CC3)c3c(OC)c(N4CC5CCCNC5C4)c(F)cc3c2=O)cc1 (stereo not drawn) | 107% | 102% | 81% | 62.4% | – | 82.9% | 83.3% | 63.6% | 60.4% | -3.21% (active) | 64.2% | 94.8% | 97.5% | 87.9% | 102% | 75.3% | 83.1% | 99.1% | 91% | 88.7%
CCCCCc1ccc(S(=O)(=O)Nc2cccc(-c3csc(NC(=O)CN4CCN(CCO)CC4)n3)c2)cc1 | 99.7% | 81.4% | 86.6% | 79.9% | – | 76.2% | 81% | 53.8% | 58.8% | 5.04% (active) | 20.2% | 91.4% | 101% | 79.2% | 89.5% | 85.5% | 93.2% | 69.4% | 99% | 101%
c1n[nH]cc1-c1nc2ccc3[nH]ncc3c2c2c1CCCC2 | -20.7% (active) | 42.1% | 15.1% | 11.9% | 15.1 | 0.509% (active) | -14.2% (active) | 28.1% | 24.6% | -9.78% (active) | 41.5% | 23.5% | 43.9% | 54.1% | -19.6% (active) | 20.8% | – | -4.89% (active) | 51.1% | –
CC(=O)O[C@@H]1C(=O)N(c2cnccn2)[C@H]1c1ccccc1[N+](=O)[O-] | 10.6% | 58.7% | 16.5% | 27.7% | – | 24.6% | -20.2% (active) | 12.3% | 16.4% | 11.5% | 13.3% | -20.5% (active) | 26.8% | 66.6% | 32.6% | 13.6% | 2.08% (active) | 13.8% | 26.7% | 21.1%
CCc1nn2c(C)cc(C)nc2c1Cc1ccc(/C=C/CN2CCN(CCOCCOCCN3CCN(C/C=C/c4ccc(Cc5c(CC)nn6c(C)cc(C)nc56)cc4)CC3)CC2)cc1 | 79.4% | 46.6% | 31.4% | -95.9% (active) | – | -16.2% (active) | 69.7% | -10.2% (active) | -17.6% (active) | -30.9% (active) | -41.9% (active) | 19.1% | 28.2% | 25.9% | 85.2% | 4.6% (active) | -60.4% (active) | -39.4% (active) | 23.2% | 1.5% (active)
O=C(NNc1nc2cc(F)c(F)cc2n2c(CN3CC4CNCC4C3)ccc12)c1ncccn1 (stereo not drawn) | 9.68% (active) | 20% | 25.8% | 13.6% | 16.2 | – | 18.7% | – | -6.62% (active) | 1.34% (active) | 18.7% | 7.54% (active) | 40% | 21.6% | 7.21% (active) | 14.9% | 34.6% | 71.5% | 62.3% | –
Nc1nc(Nc2ccccc2SSc2ccccc2Nc2nc(N)nc(-c3ccccc3)n2)nc(-c2ccccc2)n1 | 106% | 47.1% | 77.8% | -12.6% (active) | 101 | 25.2% | 78.7% | – | 50.7% | -47% (active) | 11.2% | 73.9% | 107% | 63% | 130% | 52.2% | 90.3% | 84.3% | 14.9% | –
NS(=O)(=O)c1ccc(Nc2nc(SCC(=O)c3ccc(Cl)cc3)nc3c2CCCC3)cc1 | 67% | 47.8% | 25.6% | 38% | 86.6 | 43.2% | 61.1% | 41.1% | 38.4% | 26.9% | 42.8% | 52.3% | 88.3% | – | 101% | 84.8% | – | 44.6% | 74.6% | –
C#CC(=O)N(c1ccc(OC)cc1OC)C(C(=O)NCC(=O)OCC)c1cccs1 (stereo not drawn) | 95% | 36.4% | 44.9% | -79.9% (active) | – | -83.9% (active) | 57.2% | -53.8% (active) | -22.2% (active) | -25% (active) | -55.3% (active) | 46.6% | 2.13% (active) | 116% | 89.5% | -58.1% (active) | -58.9% (active) | 20.9% | 87.5% | -90.2% (active)
